Consider 8 compounds from PubChem BioAssay AID2284349 (EPA ToxCast).

Records with an inconclusive call do not appear. The source made the active and inactive calls. Rule for the calls: active = hit-call score of the fitted dose curve at least 0.9, where 1 is the maximum; inconclusive = response in the unintended direction; inactive = score below 0.9.

Chain of frog Peroxisome Proliferator-activated Receptor-gamma (PPARg), pparg (gene 397769) (P37234 whole entry, looked up): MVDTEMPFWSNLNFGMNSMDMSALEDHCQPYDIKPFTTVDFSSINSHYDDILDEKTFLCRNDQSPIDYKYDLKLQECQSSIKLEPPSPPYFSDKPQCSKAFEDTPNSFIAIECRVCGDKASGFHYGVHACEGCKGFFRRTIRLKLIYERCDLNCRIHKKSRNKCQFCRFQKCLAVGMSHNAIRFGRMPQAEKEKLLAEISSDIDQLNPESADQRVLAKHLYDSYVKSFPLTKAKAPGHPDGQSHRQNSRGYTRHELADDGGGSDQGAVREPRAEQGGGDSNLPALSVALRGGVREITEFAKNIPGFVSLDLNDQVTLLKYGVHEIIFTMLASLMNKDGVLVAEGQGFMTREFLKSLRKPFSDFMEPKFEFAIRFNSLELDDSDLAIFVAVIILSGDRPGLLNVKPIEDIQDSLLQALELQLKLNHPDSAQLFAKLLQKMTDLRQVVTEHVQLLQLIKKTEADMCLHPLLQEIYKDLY

The target of the experiment is frog Peroxisome Proliferator-activated Receptor-gamma (PPARg), pparg (gene 397769) (UniProt P37234). The experiment in a line: ATG_frPPARg_EcoTox2: Attagene TRANS-FACTORIAL EcoTox-2 HepG2 Assay for frog Peroxisome Proliferator-activated Receptor-gamma (PPARg). The procedure:
ATG_EcoTox2 is a cell-based, multiplexed assay created by modifying the existing Attagene TRANS-FACTORIAL system to include a panel of nuclear receptors from some or all the following species: human (Homo sapiens), african clawed frog (Xenopus laevis), rainbow trout (Oncorhynchus mykiss), japanese medaka (Oryzias latipes), and zebrafish (Danio rerio). The ECOTOX2-FACTORIAL format uses HepG2, a human liver cell line, with measurements taken at 24 hours after chemical dosing in a 24-well plate. ATG_frPPARg_EcoTox2 is one of 29 assay components calculated in the ATG_EcoTox2 assay. It is designed to make measurements of mRNA induction, a form of inducible reporter, as detected with fluorescence intensity signals by Reverse transcription polymerase chain reaction (RT-PCR) and Capillary electrophoresis technology.The assay endpoint ATG_frPPARg_EcoTox2 was analyzed in the positive analysis fitting direction relative to DMSO as the negative control and baseline of activity. Using a type of inducible reporter, measures of mRNA for gain-of-signal activity can be used to understand the reporter gene at the transcription factor-level as they relate to the gene PPARg. Furthermore, this assay endpoint can be referred to as a primary readout, because this assay has produced multiple assay endpoints where this one serves a reporter gene function. To generalize the intended target to other relatable targets, this assay endpoint is annotated to the nuclear receptor intended target family, where the subfamily is non-steroidal.
Human liver HepG2 cells are transiently transfected with multiple reporter transcription units (MRTUs) in 6-well plates using FuGene 6 reagent (Roche; 3 ml FuGene/1 mg DNA). The MRTU constructs are regulated by a cis-regulating element (promoter). Each RTU expresses a GAL4-UAS that regulates the transcription of a nearby target reporter gene sequence. A major difference between the CIS and TRANS system is that in CIS activities of endogenous TFs are measured, whereas the TRANS assay evaluates changes in activities of exogenous, chimeric NR-Gal4 proteins. […] At the end of 24 hour incubation, total RNA was isolated using TriZol reagent (Invitrogen). The isolated RNA is then reverse-transcribed using oligo(dT) primer and Mo-MLV reverse transcriptase (Invitrogen) with DNAse I (Ambion) treatment for 30 min. The one-tenth of the produced cDNA was amplified by PCR using Taq DNA polymerase (Invitrogen) and two reporter sequence-specific primers. The PCR products were fluorescently labeled by primer extension with 6-arboxyfluorescein (6-FAM) 5'-labeled reporter sequence-specific primer (2 min at 95 C, 20 s at 68 C and 10 min at 72 C) and these products were digested with 5U of HpaI (New England Biolabs) for 2h at 37 C. The fragments were purified using Qiaquick PCR columns (Qiagen), analyzed on an ABI 3130xL genetic analyzer (Applied Biosystems) with peak positions identified by using a set of X-rhodamine (ROX)-labeled MapMarker1000 molecular weight standards (BioVentures). The raw capillary electrophoresis data was processed using Attagraph software (Attagene).
Regarding `C[C@@H]1C[C@H]2[C@@H]3CCC4=CC(=O)C=C[C@]4(C)[C@@]3(F)[C@@H](O)C[C@]2(C)[C@@]1(O)C(=O)COP(=O)(O)O`, the result was inactive.

In the case of `CC(C)(Oc1ccc(CCNC(=O)c2ccc(Cl)cc2)cc1)C(=O)O`, the result was inactive.

`CC(C)(Oc1ccc(Cl)cc1)C(=O)O`: the compound was classed as inactive.

For the compound `CC(c1cc2ccccc2s1)N(O)C(N)=O` (stereo not drawn), the call was inactive.

As for `Cc1cccc(Nc2cc(Cl)nc(SCC(=O)O)n2)c1C`, the compound was classed as inactive.

In the case of `CC(C)OC(=O)C(C)(C)Oc1ccc(C(=O)c2ccc(Cl)cc2)cc1`, the call was inactive.

`Cc1ccc(C)c(OCCCC(C)(C)C(=O)O)c1`: the result was inactive.

On to `C=C(c1ccc(C(=O)O)cc1)c1cc2c(cc1C)C(C)(C)CCC2(C)C`, for which the outcome was inactive.
